{
  "source": "PubChem BioAssay (NCATS)",
  "note": "Values joined by “and” are separate entries in the source; they are usually repeats but may differ in a detail not shown here. Equal entries are not always repeated. Active and inactive are the calls of the source. The call rests on the fitted dose curve; in most records, active means well fitted activation curve with a large enough effect; inconclusive means small, poorly fitted or top-dose-only effect; inactive means flat fitted curve, though single readings scatter.",
  "data": [
    {"molecular_target": "Peroxisome proliferator-activated receptor alpha (Homo sapiens) (UniProt Q07869)", "sequence (Q07869 whole entry, looked up)": "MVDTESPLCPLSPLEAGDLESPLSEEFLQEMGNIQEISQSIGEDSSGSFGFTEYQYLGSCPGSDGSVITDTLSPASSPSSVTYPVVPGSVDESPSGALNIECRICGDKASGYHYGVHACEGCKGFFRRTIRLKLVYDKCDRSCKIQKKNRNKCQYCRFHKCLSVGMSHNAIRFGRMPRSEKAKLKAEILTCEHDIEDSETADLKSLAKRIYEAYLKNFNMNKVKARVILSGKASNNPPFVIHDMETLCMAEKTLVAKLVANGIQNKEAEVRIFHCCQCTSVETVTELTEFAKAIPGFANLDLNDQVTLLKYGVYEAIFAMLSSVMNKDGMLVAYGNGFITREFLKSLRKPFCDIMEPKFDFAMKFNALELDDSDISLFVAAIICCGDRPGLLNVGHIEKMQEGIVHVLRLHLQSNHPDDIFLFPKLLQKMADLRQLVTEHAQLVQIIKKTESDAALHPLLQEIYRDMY", "experiment": "qHTS assay for small molecule agonists of the peroxisome proliferator-activated receptor alpha (PPARalpha) signaling pathway (AID 651778); further: % of control where 0% means no effect", "settings": "PathHunter PPARalpha complementation, chemiluminescence, 6 h; max response: active compounds read high", "description": "National Center for Advancing Translational Sciences [NCATS]\nNIH Chemical Genomics Center [NCGC]\nU.S. Environmental Protection Agency [EPA]\nNational Institutes of Environmental Health Sciences [NIEHS]\nNational Toxicology Program [NTP]\nThe Peroxisome proliferator-activated receptors (PPARs) are lipid-activated transcription factors of the nuclear receptor superfamily with three distinct subtypes (alpha, garmma and beta/delta). All these subtypes heterodimerize with retinoid X receptor and have different physiological functions. PPARalpha is highly expressed in tissues with high rates of mitochondrial fatty acid oxidation, such as liver, heart, muscle, kidney and cells of the arterial wall. PPARalpha is a major regulator of lipid metabolism and energy homeostasis.\nA cell based assay was used to identify activators of PPARalpha. The assay detects binding of a ligand to PPARalpha leading to its activation, translocation and complementation thus forming a functional enzyme capable of hydrolyzing the substrate molecule and generating chemiluminescent signal.\n2,000 cells in 6 uL/well were dispensed into white wall/solid bottom 1536-well plates using a Multidrop Combi (Thermo Scientific) dispenser. After incubation 37 C and 5% CO2 overnight, 23 nL compound or DMSO only were transferred by a pin tool. The plates were incubated for 6 hr at 37 C and 5% CO2. 3 ul PathHunter detection reagent (Discoverx) was then added to each well and following 60 min incubation at room temperature, chemiluminescence was quantified on a ViewLux CCD-based plate reader.", "values": [
      {"molecule": "CCCCCCCC/C=C\\CCCCCCCCO", "max response": "8.71% (inactive)"},
      {"molecule": "CCCCCCCC[Si](OCC)(OCC)OCC", "max response": "0.0712% (inactive)"},
      {"molecule": "CCCCCCCCCCCCCCC", "max response": "-1.61% (inactive)"},
      {"molecule": "Cc1ccc(Cl)cc1Cl", "max response": "-0.243% (inactive)"},
      {"molecule": "CCOC(=O)C1=NN(c2ccc(Cl)cc2Cl)C(C)(C(=O)OCC)C1", "note": "(stereo not given)", "max response": "0.459% (inactive)"},
      {"molecule": "C=Cc1ccc(P(c2ccccc2)c2ccccc2)cc1", "max response": "-0.0796% (inactive)"},
      {"molecule": "Oc1ccc(Nc2ccccc2)cc1", "max response": "-0.779% (inactive)"},
      {"molecule": "C=C(C)C(=O)OCC[N+](C)(C)C", "max response": "-2.12% (inactive)"},
      {"molecule": "CCCCOCCOCCOCCO", "max response": "-1.01% (inactive)"},
      {"molecule": "CCOC(=O)COc1cc(-n2ncc(C(F)(F)F)c(C)c2=O)c(F)cc1Cl", "max response": "-2.22% (inactive)"},
      {"molecule": "Cc1ccc(N=Nc2c(O)ccc3ccccc23)c([N+](=O)[O-])c1", "max response": "0.597% (inactive)"},
      {"molecule": "CCCCOCCOCCOC(=O)CCCCC(=O)OCCOCCOCCCC", "max response": "3.34% (inactive)"},
      {"molecule": "CC1=CC2C3CC(C=C3C)C2C1", "note": "(stereo not given)", "max response": "-1.19% (inactive)"},
      {"molecule": "CCC(=O)C1C(=O)CC(C(=O)O)CC1=O", "note": "(stereo not given)", "max response": "1.2% (inactive)"},
      {"molecule": "Cc1cc(C)c(N)c(Cl)c1", "max response": "-1.91% (inactive)"},
      {"molecule": "CC/C(=C(\\c1ccc(O)cc1)c1ccc(OCCN(C)C)cc1)c1ccccc1", "max response": "-2.87% (inactive)"},
      {"molecule": "CC(=O)OC(C)(C)C1CC=C(C)CC1", "note": "(stereo not given)", "max response": "-5.04% (inactive)"},
      {"molecule": "S=C([S-])NCCNC(=S)[S-].S=C([S-])NCCNC(=S)[S-].[Mn+2].[Zn+2]", "max response": "-4.1% (inactive)"},
      {"molecule": "CC(C)OC(=O)c1ccccc1C(=O)OC(C)C", "max response": "-0.635% (inactive)"},
      {"molecule": "O=C(O)c1cccc(C(=O)O)c1", "max response": "-0.8% (inactive)"},
      {"molecule": "CCCCC(CC)COP(=O)(O)OCC(CC)CCCC", "note": "(stereo not given)", "max response": "10.3% (inactive)"},
      {"molecule": "O=C=NCCCCCCN=C=O", "max response": "-1.66% (inactive)"},
      {"molecule": "CCN(Cc1cccc(S(=O)(=O)O)c1)c1ccc(C(=C2C=CC(=[N+](CC)Cc3cccc(S(=O)(=O)[O-])c3)C=C2)c2ccccc2)cc1", "max response": "-3.93% (inactive)"},
      {"molecule": "COC(=O)CCSCCC(=O)OC", "max response": "-1.49% (inactive)"},
      {"molecule": "C[Si](C)(Cl)[Si](C)(C)Cl", "max response": "1.76% (inactive)"},
      {"molecule": "COc1ccc(OC)c(OC)c1", "max response": "0.14% (inactive)"},
      {"molecule": "COCCO", "max response": "-2.01% (inactive) and -0.724% (inactive)"},
      {"molecule": "O=S(=O)(O)c1ccc(N=Nc2cc(S(=O)(=O)O)c3ccccc3c2O)c2ccccc12", "max response": "-9.4% (inactive)"},
      {"molecule": "COCCOCCOCCOC", "max response": "-0.298% (inactive)"},
      {"molecule": "CCCCCCOCCOCCO", "max response": "0.465% (inactive)"},
      {"molecule": "O=C1CCCCCCCCCCC1", "max response": "-0.988% (inactive)"},
      {"molecule": "CCCCCCCCCC(C)=O", "max response": "0.198% (inactive)"},
      {"molecule": "CCOc1ccc(NC(=O)OC(C)C)cc1OCC", "max response": "2.76% (inactive)"},
      {"molecule": "CO[Si](OC)(OC)c1ccccc1", "max response": "-1.36% (inactive)"},
      {"molecule": "CCCCCCCCCc1ccccc1", "max response": "-0.702% (inactive)"},
      {"molecule": "CC(=O)CC(=O)Nc1ccccc1C", "max response": "-0.992% (inactive)"},
      {"molecule": "CCCCCCCCCCCC[N+](C)(C)[O-]", "max response": "0.14% (inactive)"},
      {"molecule": "O=c1[nH]c(=O)c2[nH]cnc2[nH]1", "max response": "-2.27% (inactive)"},
      {"molecule": "CCCCCCCCCC(=O)OC", "max response": "1.96% (inactive)"},
      {"molecule": "O=C1CCC(C2CCCCC2)CC1", "max response": "-1.16% (inactive)"}
    ]}
  ]
}
